{"source": "paper PMC7819943", "about": "“Rice protein-binding microarrays: a tool to detect cis-acting elements near promoter regions in rice”", "note": "In all, about 68,000 sequences were measured (“fluorescence intensity (a.u.)”: median about 9,100, highest 2% from about 16,000 on). For the sample, the highest values were picked, then their nearest neighbours and some sequences at random."}
{"target": "OsWRKY34 (Oryza sativa, UniProt Q0JBA9 1-250)", "sequence (Q0JBA9 entry or part of it)": "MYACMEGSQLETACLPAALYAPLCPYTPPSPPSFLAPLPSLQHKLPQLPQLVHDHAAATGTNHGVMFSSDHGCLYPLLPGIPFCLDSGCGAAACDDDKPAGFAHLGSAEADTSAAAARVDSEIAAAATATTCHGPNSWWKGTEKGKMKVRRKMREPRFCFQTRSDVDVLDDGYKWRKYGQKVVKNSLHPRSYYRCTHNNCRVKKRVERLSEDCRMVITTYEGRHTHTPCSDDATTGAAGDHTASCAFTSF", "assay": "protein-binding microarray (RPBM); PBS, 2% BSA, 51.3 ng/ul salmon testes DNA, 50 uM zinc acetate, 200 nM TF, 25 C, 1 h; high values mean tight binding", "conditions": "protein: recombinant; tags: N-terminal polyhistidine and DsRed monomer fusion (pET32a); label: CyDye5-dUTP incorporated in the synthesized complementary strand; 3' TTTTT single-stranded linker to array surface; dsDNA, one strand shown", "outline": "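Ni–NTA purification followed expression in E. coli BL21-CodonPlus of transcription factors fused N-terminally to a polyhistidine tag and DsRed. At 200 nM in PBS with 2% BSA, salmon testes DNA and 50 µM zinc acetate, the protein was incubated for 1 h at 25 °C with a custom Agilent array that had been primer-extended with Cy5-dUTP and blocked with 2% BSA. After washing, the array was read on an Axon 4000B scanner. The binding signal is per-feature fluorescence intensity in arbitrary units.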"}
{"sequence": "CTCTATACCATACGCCATCTCCATCATCTCTCGATCCATCCGGAGTCACCTAGTGCAG", "binding signal": "11300 fluorescence intensity (a.u.)"}
{"sequence": "GTGATCCGGTGCCCTCTGACCCGCAACTTCCTTTTGGCACCGGAGTCACCTAGTGCAG", "binding signal": "8460 fluorescence intensity (a.u.)"}
{"sequence": "GAGAGCTTTGCGGCGGGCATGCGGGTGGGGATTCACCGCGCGGAGTCACCTAGTGCAG", "binding signal": "10600 fluorescence intensity (a.u.)"}
{"sequence": "TGGATGGTACTCCCTCCTCTAAATGTTTGACGCCGTTGACCGGAGTCACCTAGTGCAG", "binding signal": "14400 fluorescence intensity (a.u.)"}
{"sequence": "AAGTTTAGGGTGAGCAATGTCTGGTTTTCGGGTTCAGGGGCGGAGTCACCTAGTGCAG", "binding signal": "13300 fluorescence intensity (a.u.)"}
{"sequence": "GAGTAGTTCGCTTTGGCAGTATGGCATTTGTACACGCTCACGGAGTCACCTAGTGCAG", "binding signal": "8660 fluorescence intensity (a.u.)"}
{"sequence": "GGAGGAGCGGTGCGTGGGGTCAGCGGCCGGCGGGAGGGCACGGAGTCACCTAGTGCAG", "binding signal": "9670 fluorescence intensity (a.u.)"}
{"sequence": "CAAGGTTTGTTTTCTTATCAGTTACTACTGCTTTTGTGGTCGGAGTCACCTAGTGCAG", "binding signal": "11100 fluorescence intensity (a.u.)"}
{"sequence": "TTTTTTTAAAATTTGCATGTTTTTTGGTCGTGTAAAATTTCGGAGTCACCTAGTGCAG", "binding signal": "8290 fluorescence intensity (a.u.)"}
{"sequence": "GTTGGTGGTGGTGGTGGAGGAGGCGGTGGTGGGATCGATGCGGAGTCACCTAGTGCAG", "binding signal": "23900 fluorescence intensity (a.u.)"}
{"sequence": "CGCTCCACCACCCGCCCGCTCGCCCATTTCCTCTCCCTTTCGGAGTCACCTAGTGCAG", "binding signal": "12300 fluorescence intensity (a.u.)"}
{"sequence": "ACCCGTCTCTGTTCATCTCCACATCTTGTCTTCTCGCTGTCGGAGTCACCTAGTGCAG", "binding signal": "18100 fluorescence intensity (a.u.)"}
{"sequence": "ACCTCGTACCTCGCCGCTGTTCCGTTCCGTGCTCTGTGTCCGGAGTCACCTAGTGCAG", "binding signal": "18700 fluorescence intensity (a.u.)"}
{"sequence": "TTGCGTTTTGGGTGGTGAATTTTGATTTTGATTCTTTTTTCGGAGTCACCTAGTGCAG", "binding signal": "12700 fluorescence intensity (a.u.)"}
{"sequence": "TTACACTGTTCATGTCTCACGTTTGACCGTTCGTTTTATTCGGAGTCACCTAGTGCAG", "binding signal": "16400 fluorescence intensity (a.u.)"}
{"sequence": "AGGAGGTGTTGTTTCTTGCGATCTTGGGTTGATTGATATGCGGAGTCACCTAGTGCAG", "binding signal": "8460 fluorescence intensity (a.u.)"}
{"sequence": "TCCCGATATCATATTATAACCCTTCTAGAAATCTAATGTTCGGAGTCACCTAGTGCAG", "binding signal": "8160 fluorescence intensity (a.u.)"}
{"sequence": "CTTCTTTCTCAATATGTGATTTTCTTTCCTTAATCTCGTTCGGAGTCACCTAGTGCAG", "binding signal": "8680 fluorescence intensity (a.u.)"}
{"sequence": "TGGTCTTGCTGGTTGCTGCGTATTTGGCTGTATTGGTTATCGGAGTCACCTAGTGCAG", "binding signal": "8380 fluorescence intensity (a.u.)"}
{"sequence": "ACTTTTCTACACACATAAACTTCTAACTTTTTCATCACATCGGAGTCACCTAGTGCAG", "binding signal": "13400 fluorescence intensity (a.u.)"}
{"sequence": "GCCTCGCCTCGCCGCCGGCGGCCACCGTCTCCGCCGCCTCCGGAGTCACCTAGTGCAG", "binding signal": "8800 fluorescence intensity (a.u.)"}
{"sequence": "TCTTCTTCTTGTTTCGGCTTCCGCCTCCGTCCCGCGCGCGCGGAGTCACCTAGTGCAG", "binding signal": "13800 fluorescence intensity (a.u.)"}
{"sequence": "ATGTTTGACGCTGTTGACTTTTTTAAACATATTTGACTCTCGGAGTCACCTAGTGCAG", "binding signal": "21500 fluorescence intensity (a.u.)"}
{"sequence": "GATGCGCGCGAACGGAGACGACGGGGTAGGGTGGGGAGGGCGGAGTCACCTAGTGCAG", "binding signal": "12300 fluorescence intensity (a.u.)"}
{"sequence": "GGGTGAAAATGTCTGGTTTTGTGGTTTAAGGGTGTAATTCCGGAGTCACCTAGTGCAG", "binding signal": "8700 fluorescence intensity (a.u.)"}
{"sequence": "CACATATTGATCTATTCTACTAAATTTTTTTTATGACTTTCGGAGTCACCTAGTGCAG", "binding signal": "8630 fluorescence intensity (a.u.)"}
{"sequence": "TCTAGGGTTAGGGTTTCGTGATTTTTGGTTTTTTATTTTTCGGAGTCACCTAGTGCAG", "binding signal": "16900 fluorescence intensity (a.u.)"}
{"sequence": "TGCGGATGGGATGGAGAGCGCAGGAGGGGTGGGTTGTTGTCGGAGTCACCTAGTGCAG", "binding signal": "10800 fluorescence intensity (a.u.)"}
{"sequence": "GTCTCACCGGAGCTCCGCCGCCGCCGCCGCCGTTTTCTCCCGGAGTCACCTAGTGCAG", "binding signal": "25700 fluorescence intensity (a.u.)"}
{"sequence": "TACATCATCTAGTGTTGCAGCAGCAGTGTGTGTAAGAGGACGGAGTCACCTAGTGCAG", "binding signal": "28500 fluorescence intensity (a.u.)"}
{"sequence": "GTGTAACTTGTTTTGCTAGGGTTTTTGATTGCTTTTTACTCGGAGTCACCTAGTGCAG", "binding signal": "12000 fluorescence intensity (a.u.)"}
{"sequence": "TAAAGTCAAACTGTTTTTTTAAGTTTGACCAAGCTTTTGACGGAGTCACCTAGTGCAG", "binding signal": "10400 fluorescence intensity (a.u.)"}
{"sequence": "CTCTCTCGCTTCTTCTCTGTGTGTGTGTTGCGTGGTGGGGCGGAGTCACCTAGTGCAG", "binding signal": "23800 fluorescence intensity (a.u.)"}
{"sequence": "GACGGGTGTTTCTAGGGTTAAGGTTAGGTTTTTTTTTTGACGGAGTCACCTAGTGCAG", "binding signal": "9680 fluorescence intensity (a.u.)"}
{"sequence": "TTGAATTGAATTATTATGCTCATCGCTTTCGCATAACCTCCGGAGTCACCTAGTGCAG", "binding signal": "8320 fluorescence intensity (a.u.)"}
{"sequence": "TTTGGTAAGATTTGAACGGTTGGTTGTATAGGTCATTGACCGGAGTCACCTAGTGCAG", "binding signal": "16900 fluorescence intensity (a.u.)"}
{"sequence": "ACCACTTGGCTTTCTTTCTTTTATCCGGTTAGTTCCGGCGCGGAGTCACCTAGTGCAG", "binding signal": "8090 fluorescence intensity (a.u.)"}
{"sequence": "GATGGACATTGTTTGCCATCACCGTCAACGACCGTTGACTCGGAGTCACCTAGTGCAG", "binding signal": "12900 fluorescence intensity (a.u.)"}
{"sequence": "CTCCCGCCGTCTCCGTCACCGTCTACCGTTTGCTCCAGTGCGGAGTCACCTAGTGCAG", "binding signal": "9530 fluorescence intensity (a.u.)"}
{"sequence": "TTACTCCTGGACCAGCATTGCTACAACTATCATTTTCTCCCGGAGTCACCTAGTGCAG", "binding signal": "9840 fluorescence intensity (a.u.)"}
{"sequence": "GACTGGGAGGATGAGGGGTGGGTGGGTGTGGCTGCTTCTGCGGAGTCACCTAGTGCAG", "binding signal": "19100 fluorescence intensity (a.u.)"}
{"sequence": "CGTTCATTCCGCATCCAATGGCAGCACTGGTTCCTAGCTTCGGAGTCACCTAGTGCAG", "binding signal": "8110 fluorescence intensity (a.u.)"}
{"sequence": "TTGCTTGTGTTGGGCCGTAGGGTTTTTGTTTTTTTTTTTGCGGAGTCACCTAGTGCAG", "binding signal": "8410 fluorescence intensity (a.u.)"}
{"sequence": "GTTTCCATTTCTGTTATTTTTTATTTCAAATTTCATTCTTCGGAGTCACCTAGTGCAG", "binding signal": "11800 fluorescence intensity (a.u.)"}
